Assay outcomes from PubChem.
This is a sample that favours compounds with a hit; in the whole collection about 3.2% have one here.
MsrA inh = bovine MsrA enzyme inhibitors, primary screen, biochemical, absorbance, HTS; Methionine sulfoxide reductase A (Bos taurus); purified bovine MsrA, absorbance read-out; inhibition, % at 15.5 µM; 360,000 tested, 0.75% active; AID 651718, 2012; in the data active means inhibition above about 4.5%
rCAG binder = binders of r(CAG) RNA repeats, primary screen, biochemical, fluorescence | inhibition, % at 3 µM | 370,000 tested, 1.3% active | r(CAG) RNA repeat, TO-PRO-1 dye displacement fluorescence;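 active means inhibition above the plate cutoff, the mean of all test compounds on that plate plus 3 SD, cut at about 35% in these data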;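 further: higher means more dye released from RNA so lower well fluorescence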
bovine MsrA act = bovine MsrA enzyme activators, primary screen, biochemical, absorbance, HTS; Methionine sulfoxide reductase A (Bos taurus); purified bovine MsrA, absorbance read-out; 360,000 tested, 0.3% active; activation, % at 10.6 µM; in the data active means activation above about 7.5%
PG9 Ab binder = binders of HIV-1 gp120 antibody PG9, primary screen, biochemical, TR-FRET; HIV-1 gp120 / PG9 antibody interaction; TR-FRET gp120-PG9 antibody binding; inhibition, % at 6.7 µM; 360,000 tested, 0.43% active; AID 624416, 2012; in the data active means inhibition above about 8.5%
HGIII-sPLA2 inh = human group III sPLA2 inhibitors, primary screen, biochemical, QFRET, BODIPY PC-A2 liposome substrate; Group 3 secretory phospholipase A2 (Homo sapiens), Q9NZ20; QFRET BODIPY PC-A2 liposome hydrolysis, fluorescence; inhibition, % at 12.2 µM; 370,000 tested, 0.56% active; AID 743126, 2013;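 active means inhibition above mean plus 3 SD of compounds lying within the high and low control bounds, cut at about 19% in these data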
Target sequence (Q9NZ20 whole entry, looked up): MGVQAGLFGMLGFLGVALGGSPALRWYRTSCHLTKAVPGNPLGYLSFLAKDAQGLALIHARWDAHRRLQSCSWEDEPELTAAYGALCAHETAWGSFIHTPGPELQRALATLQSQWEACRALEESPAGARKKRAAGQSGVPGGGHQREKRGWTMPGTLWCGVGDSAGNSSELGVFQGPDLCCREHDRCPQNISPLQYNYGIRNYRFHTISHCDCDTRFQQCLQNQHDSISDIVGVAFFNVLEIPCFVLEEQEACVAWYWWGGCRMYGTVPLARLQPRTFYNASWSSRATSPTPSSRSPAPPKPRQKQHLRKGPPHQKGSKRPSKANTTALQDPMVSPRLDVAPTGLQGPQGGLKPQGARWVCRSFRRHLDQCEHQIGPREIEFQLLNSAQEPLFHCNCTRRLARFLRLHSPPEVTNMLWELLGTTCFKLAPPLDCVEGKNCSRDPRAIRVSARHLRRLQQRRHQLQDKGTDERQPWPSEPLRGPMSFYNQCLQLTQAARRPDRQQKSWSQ
rCAG bind conf = small molecules binding CAG repeat RNA – biochemical, fluorescence, confirmation; shares compounds with rCAG binder; r(CAG) RNA repeat, TO-PRO-1 dye displacement fluorescence; inhibition, % at 3 µM; 4,300 tested, 70% active;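 active means inhibition above a per-plate cutoff, the mean inhibition of sample wells plus 3 SD, cut at about 35% in these data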;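 further: loss of TO-PRO-1 fluorescence as compound displaces dye from 1x1 AA loop RNA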
DNA CAG counter = displacement of TO-PRO-1 from CAG DNA duplex, counter-screen for rCAG RNA repeat binder project, biochemical, fluorescence, TO-PRO-1 dye, d(CAG) DNA oligo. 4,300 tested, 94% active. d(CAG) DNA oligo TO-PRO-1 dye displacement. inhibition, % at 3 µM. shares compounds with rCAG binder. AID 652068, 2013;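 active means inhibition above its plate's cutoff, the mean test-well inhibition plus 3 SD, cut at about 4.8% in these data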;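 further: hits displace the dye from DNA and so lower well fluorescence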
dCAG dye DR = inhibitors of DNA CAG/GTC TO-PRO-1 complex, dose response, counter-screen for rCAG RNA repeat binder project, biochemical, fluorescence, TO-PRO-1 dye | DNA CAG/GTC duplex TO-PRO-1 dye displacement fluorescence | 250 tested, 20% active | shares compounds with rCAG binder | IC50, µM; in the data active means IC50 below about 10 µM
Large screens that a line does not name were inactive (follow-up assays come after a bar, where shown).

COC[C@H]1CCCN1c1ccc2c(c1)O[C@H](C)CCN(C1CC1)S2(=O)=O	none (no result: MsrA inh, bovine MsrA act, PG9 Ab binder)
O=C(CNC(=O)Cc1ccccc1)N=Nc1c(O)[nH]c2ccccc12	none
O=C(N/N=C/c1ccc(-c2ccccc2Cl)o1)c1ccccc1	none
Cc1ccc(S(=O)(=O)N2[C@@H](c3cccc(Cl)c3)C(C(=O)O)=CC[C@H]2c2ccc3c(c2)OCO3)cc1	rCAG binder 67.1 | rCAG bind conf 69.3 | DNA CAG counter 31.1
CCOC(=O)N=Nc1c(O)n(CC(=O)OC)c2ccccc12	none
Cc1ccc(C)c(S(=O)(=O)/N=C2\C=C(NS(=O)(=O)c3ccccc3)C(=O)c3ccccc32)c1	rCAG binder 67 | rCAG bind conf 90 | DNA CAG counter 69
O=C(O)CCCc1ccc2ccc3cccc4ccc1c2c34	rCAG binder 47 | rCAG bind conf inactive | DNA CAG counter 7.5
COc1ccc(CC(=O)OCc2cc3ccccc3[nH]c2=O)cc1	none
O=C(CSc1nnc(-c2ccco2)o1)c1ccccc1	none
CC[C@H]1C=C[C@@H](C(=O)NS(=O)(=O)c2ccc(C)cc2)N(C(C)=O)C1	none (no result: MsrA inh, bovine MsrA act, PG9 Ab binder)
COC(=O)[C@@]1(C(C)C)N=C(c2cc(OC)c(OC)c(OC)c2)[C@]2(O1)C(=O)N(Cc1cn(Cc3ccccc3)nn1)c1ccc(F)cc12	none (no result: MsrA inh, bovine MsrA act, PG9 Ab binder)
Cc1ccc2nc(-c3ccc(NC(=O)CSCC(=O)O)cc3)sc2c1	rCAG binder 52.8 | rCAG bind conf 38.6 | DNA CAG counter 10.8
CC1CCCN(CCCNC(=O)c2coc3nc4ccccc4nc23)C1 (stereo not given)	none
NC(=O)C1CCN(c2ncc(Br)s2)CC1	none (no result: MsrA inh, rCAG binder, bovine MsrA act, PG9 Ab binder)
COCCN1C(=O)Cc2c1nc(N)c1c(N)nc(N3CCN(c4ccc(F)cc4)CC3)c(C#N)c21	rCAG binder 37.6 | rCAG bind conf inactive | DNA CAG counter 14.8
O=C(C1=NN[C@@H]2C(=O)N(c3cccc(C(F)(F)F)c3)C(=O)[C@H]12)C(c1ccccc1)c1ccccc1	rCAG binder 54.5 | rCAG bind conf inactive | DNA CAG counter 8.9
CCCCOc1cccc(C(=O)NC(=S)Nc2ccc(Cl)c(C(=O)O)c2)c1	rCAG binder 44 | rCAG bind conf 49 | DNA CAG counter 9.4 | dCAG dye DR inactive
CC(C)=CCC[C@H](C)CC1Cc2[nH]c(=S)[nH]c(=O)c2C(c2ccc(Cl)cc2)O1 (stereo not given in full)	rCAG binder 35 | rCAG bind conf 42 | DNA CAG counter 16
O=C(N/N=C/c1c(O)n(-c2ccccc2Cl)c(=O)c2ccccc12)c1cccnc1	rCAG binder 47 | rCAG bind conf inactive | DNA CAG counter 8.0
Cc1cccc(-n2c(O)c(/C=N/NC(=O)c3ccccc3Cl)c3ccccc3c2=O)n1	none
COC(=O)[C@]12C[C@H](CC(=O)N3CCCCC3)C(=O)N(Cc3cccc4ccccc34)C1=C[C@H](C1CCCC1)O[C@@H]2C	none (no result: MsrA inh, bovine MsrA act, PG9 Ab binder)
Cc1noc(NS(=O)(=O)c2ccc(NC(=O)c3ccc(OC(C)C)cc3)cc2)c1C	rCAG binder 43.9 | rCAG bind conf inactive | DNA CAG counter inactive
CC(=O)C1=C(O)C2(C)c3c(O)c(C)c(O)c(C(C)=O)c3OC2CC1=O (stereo not given)	rCAG binder 76 | rCAG bind conf 52 | DNA CAG counter 18
COc1cccc(N2CCN(C(=S)Nc3ccccc3OC)CC2)c1	none
Cc1n[nH]c(=S)n1-c1cccc(Cl)c1	none
Cc1cccc(S(=O)(=O)NC(=O)C2(C)CCN2C(=O)Cc2ccc(-c3ccccc3)cc2)c1 (stereo not given)	rCAG binder 52.8 | rCAG bind conf 49.0 | DNA CAG counter 15.0
O=C(CCCSc1ccccc1)Nc1nc(-c2ccco2)c(-c2ccco2)s1	rCAG binder 74 | rCAG bind conf inactive | DNA CAG counter 14
COc1ccccc1NS(=O)(=O)c1ccc(C)c(C(=O)Nc2ccc(S(=O)(=O)Nc3onc(C)c3C)cc2)c1	rCAG binder 62.7 | rCAG bind conf 56.9 | DNA CAG counter 22.3
Cc1ccc(-n2c(SCC(=O)Nc3ccc4c(c3)OCO4)nnc2-c2cccs2)cc1	none
O=C(Nc1ccc(Cl)cc1)c1cc2c(cc1O)[nH]c1ccccc12	rCAG binder 91 | rCAG bind conf 85 | DNA CAG counter 53
O=C(NC(=S)Nc1ccc(Cl)c(C(=O)O)c1)c1cccc(COc2ccccc2)c1	rCAG binder 71 | rCAG bind conf 67 | DNA CAG counter 30
CC(=O)N1CCCN(S(=O)(=O)c2ccc3c(c2)c(=O)n(C)c(=O)n3C)CC1	none (no result: MsrA inh, bovine MsrA act, PG9 Ab binder)
CC1=C(C(=O)OC(C)C)C(c2ccc(Cl)cc2)n2c(sc(=Cc3ccc(OCC(=O)O)cc3)c2=O)=N1 (stereo not given)	rCAG binder 42 | rCAG bind conf 64 | DNA CAG counter 30 | dCAG dye DR inactive
O=C(O)c1cc(N/N=C/c2ccc(-c3ccccc3)cc2)ccc1Cl	rCAG binder 62.5 | rCAG bind conf 75.6 | DNA CAG counter 40.2
O=C(Cn1cnc2ccccc2c1=O)N1CCCCC1	none (no result: MsrA inh, bovine MsrA act, PG9 Ab binder)
COc1ccc(N(CC(=O)Nc2ccccc2C(=O)O)S(=O)(=O)c2ccc(C)c([N+](=O)[O-])c2)cc1	rCAG binder 72 | rCAG bind conf 54 | DNA CAG counter 17
O=C(Nc1ccc(S(=O)(=O)Nc2nccs2)cc1)c1nn(-c2ccccc2)ccc1=O	rCAG binder 43 | rCAG bind conf 55 | DNA CAG counter 26
COc1ccc(-c2cc(-c3nnc(SCC(=O)NC4CCCCC4)n3N)[nH]n2)cc1	none (no result: MsrA inh, bovine MsrA act, PG9 Ab binder)
O=C(O)c1ccc(NS(=O)(=O)c2ccc(NC(=O)c3ccccc3Cl)cc2)cc1	none
CC12CC3CC(C1)CC(C(=O)NNC(=O)c1ccncc1)(C3)C2	none
COc1cc2c3c(c1)C(C)=CC(C)(C)N3C(=O)C2=O	none
CCn1nc(C(=O)Nc2ccc(S(=O)(=O)Nc3nccs3)cc2)c2ccccc2c1=O	rCAG binder 42 | rCAG bind conf 56 | DNA CAG counter 18
